The values that follow come from PubChem BioAssay (EPA / NIEHS).

One may read the AC50 as the midpoint of the concentration-response curve, whichever way the signal moves.

Molecules are shown by their SMILES. Active and inactive are the calls of the source. Rule for the calls: active = hit-call score of the fitted dose curve at least 0.9, where 1 is the maximum; inactive = score below 0.9.

Assay [1] can be described thus: ATG_CRE_CIS: Attagene CIS-FACTORIAL HepG2 Assay for human cAMP Responsive Element (CRE) binding protein 3 (AID 2282926). The following applies: HepG2 CRE cis-reporter, Attagene multiplexed mRNA; actives raise or lower the signal. An outline of the steps:
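Transfected HepG2 were treated for 24 hours, then RNA was extracted and reporter cDNA amplified with sequence-specific primers. Labelled fragments were separated by capillary electrophoresis, and the CRE signal was fitted bidirectionally with DMSO as baseline.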

The target in assay [2] is CCAAT/enhancer-binding protein beta (Homo sapiens) (UniProt P17676). In words: ATG_C_EBP_CIS: Attagene CIS-FACTORIAL HepG2 Assay for human CCAAT/Enhancer Binding Protein (C/EBP) beta (AID 2282927). The following applies: HepG2 Attagene cis-factorial transcription factor reporter; actives raise or lower the signal. Summed up:
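Changes in reporter mRNA, rather than exogenous chimeric receptor activity, reflect native C/EBP signalling in transfected HepG2 cells dosed for 24 h; transcripts are detected by RT-PCR and capillary electrophoresis.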

Assay [3] is described as follows: ATG_CMV_CIS: Attagene CIS-FACTORIAL HepG2 Assay for human CMV (Internal Marker) (AID 2282928).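 Note: endpoint acts as a background internal control marker rather than a target.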 The following applies: HepG2 CMV promoter reporter, transcription factor profiling; actives raise or lower the signal. Summed up: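 HepG2 cells transiently transfected with multiple cis-regulated reporter units; 24 h compound exposure. Reporter mRNA quantified by RT-PCR, 6-FAM primer-extension labeling, HpaI digestion and capillary electrophoresis; bidirectional fitting against DMSO baseline.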

Assay [4] can be described thus: ATG_DR4_LXR_CIS: Attagene CIS-FACTORIAL HepG2 Assay for human Liver X Receptor (LXR), DR4 submotif (AID 2282929). As to conditions: HepG2 Attagene DR4 cis-reporter, mRNA transcription; actives raise or lower the signal. An outline of the steps:
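After transient transfection with multiplexed cis-promoter reporter units, HepG2 cells received test chemicals for 24 h. Reporter mRNA induction, detected by fluorescence after RT-PCR and capillary electrophoresis, was scored relative to DMSO.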

For assay [5], the target named is Aryl hydrocarbon receptor (Homo sapiens) (UniProt P35869). In words: ATG_Ahr_CIS: Attagene CIS-FACTORIAL HepG2 Assay for human Aryl Hydrocarbon Receptor (Ahr) (AID 2282930). The following applies: HepG2 AhR cis-factorial reporter transcription; actives raise or lower the signal. An outline of the steps: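 HepG2, transient MRTU (cis) transfection, 24 h exposure. RNA → cDNA → PCR → 6-FAM primer extension → HpaI 2 h 37 C → CE. Fit: bidirectional, DMSO baseline.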
Chain of Aryl hydrocarbon receptor (Homo sapiens) (P35869 whole entry, looked up): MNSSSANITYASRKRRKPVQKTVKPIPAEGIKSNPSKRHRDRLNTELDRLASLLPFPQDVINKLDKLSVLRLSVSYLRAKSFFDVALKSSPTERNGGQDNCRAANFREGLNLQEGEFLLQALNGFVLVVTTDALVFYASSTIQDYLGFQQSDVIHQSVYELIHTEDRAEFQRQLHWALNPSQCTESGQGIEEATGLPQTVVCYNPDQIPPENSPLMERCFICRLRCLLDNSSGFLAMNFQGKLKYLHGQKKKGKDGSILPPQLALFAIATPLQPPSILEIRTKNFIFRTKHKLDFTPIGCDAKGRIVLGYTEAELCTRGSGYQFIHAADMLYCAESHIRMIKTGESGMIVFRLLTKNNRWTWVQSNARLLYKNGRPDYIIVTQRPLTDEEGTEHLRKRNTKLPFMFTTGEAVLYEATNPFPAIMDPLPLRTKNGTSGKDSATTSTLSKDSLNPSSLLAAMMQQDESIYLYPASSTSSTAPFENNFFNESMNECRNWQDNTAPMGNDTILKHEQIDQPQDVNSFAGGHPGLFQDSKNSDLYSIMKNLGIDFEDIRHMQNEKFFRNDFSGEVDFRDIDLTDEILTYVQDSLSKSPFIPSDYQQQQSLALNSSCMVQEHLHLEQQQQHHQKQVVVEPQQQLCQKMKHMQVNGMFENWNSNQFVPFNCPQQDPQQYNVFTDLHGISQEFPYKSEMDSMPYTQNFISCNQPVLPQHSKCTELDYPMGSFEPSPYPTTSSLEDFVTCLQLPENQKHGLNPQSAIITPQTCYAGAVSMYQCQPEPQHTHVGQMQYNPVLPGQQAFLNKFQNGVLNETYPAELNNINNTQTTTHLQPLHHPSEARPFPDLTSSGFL

A short description of assay [6]: ATG_AP_1_CIS: Attagene CIS-FACTORIAL HepG2 Assay for human Activator Protein 1 (AP-1) (AID 2282931). As to conditions: HepG2 Attagene cis-factorial AP-1 reporter mRNA; actives raise or lower the signal. Summed up: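 After 24 h incubation with test chemical, RNA from transfected HepG2 cells was reverse-transcribed, amplified, fluorescently labelled and digested before capillary electrophoresis. Reporters were driven by cis-regulatory promoters; activity fitted bidirectionally versus DMSO.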

Assay [7] is described as follows: ATG_AP_2_CIS: Attagene CIS-FACTORIAL HepG2 Assay for human Activator Protein 2 (AP-2) (AID 2282932). As to conditions: HepG2 AP-2 cis-reporter, Attagene transcription factor profiling; actives raise or lower the signal. An outline of the steps:
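HepG2, transient MRTU transfection, cis-regulated reporters; 24 h compound exposure; RNA isolated, RT-PCR, 6-FAM labelling, HpaI digest, CE fluorescence. DMSO = negative control/baseline, bidirectional fit.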

Assay [8] in a line: ATG_BRE_CIS: Attagene CIS-FACTORIAL HepG2 Assay for human Bone Morphogenetic Protein (BMP) Response Element (BRE) (AID 2282933). As to conditions: HepG2 BMP response element reporter, Attagene transcription factor profiling; actives raise or lower the signal. Summed up:
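A HepG2 multiplex reporter system measured inducible reporter mRNA 24 h post-dosing. Detection: RT-PCR, 6-FAM primer extension, HpaI digestion, capillary electrophoresis. Activity fitted bidirectionally relative to DMSO.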

Assay [9] concerns the target Retinoic acid receptor alpha (Homo sapiens) (UniProt P10276). As to the kind of experiment: ATG_DR5_RAR_CIS: Attagene CIS-FACTORIAL HepG2 Assay for human Retinoic Acid Receptor Alpha (RARE), DR5 submotif (AID 2282934).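 For AC50: reporter responds to endogenous RAR alpha beta and gamma in HepG2 not RARA alone.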 As to conditions: HepG2 Attagene cis-factorial RARE DR5 reporter, mRNA; actives raise or lower the signal. Summed up: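 HepG2, transient cis-reporter transfection, 24 h exposure. mRNA readout: RT-PCR, FAM label, HpaI cut, capillary electrophoresis. DMSO baseline, gain/loss fitting.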

The target in assay [10] is Transcription factor E2F1 (Homo sapiens) (UniProt Q01094). As to the kind of experiment: ATG_E2F_CIS: Attagene CIS-FACTORIAL HepG2 Assay for human E2F Transcription Factor 1 (AID 2282935). As to conditions: HepG2 Attagene cis-reporter, E2F reporter RNA transcripts; actives raise or lower the signal. An outline of the steps: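 Cis-element reporter mRNA induction in transiently transfected HepG2, 24 h exposure. Activity fitted in both directions relative to DMSO negative control.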
Chain of Transcription factor E2F1 (Homo sapiens) (Q01094 whole entry, looked up): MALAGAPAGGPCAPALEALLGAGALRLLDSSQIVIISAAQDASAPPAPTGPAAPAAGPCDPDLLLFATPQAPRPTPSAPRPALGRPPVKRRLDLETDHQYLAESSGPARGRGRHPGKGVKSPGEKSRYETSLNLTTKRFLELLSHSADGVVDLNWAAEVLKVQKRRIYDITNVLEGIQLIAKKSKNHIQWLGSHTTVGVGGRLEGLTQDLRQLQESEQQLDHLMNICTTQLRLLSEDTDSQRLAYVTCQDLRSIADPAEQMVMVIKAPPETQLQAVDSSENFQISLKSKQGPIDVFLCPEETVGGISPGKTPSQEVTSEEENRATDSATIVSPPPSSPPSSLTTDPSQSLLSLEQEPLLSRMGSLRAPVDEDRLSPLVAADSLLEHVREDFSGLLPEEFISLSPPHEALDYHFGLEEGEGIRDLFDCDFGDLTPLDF

Assay [11] is described as follows: ATG_E_Box_CIS: Attagene CIS-FACTORIAL HepG2 Assay for human Enhancer Box (E-box) (AID 2282936). As to conditions: HepG2 E-box cis-reporter transcription, actives raise or lower the signal. Summed up:
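Cells: HepG2 (human liver), transient MRTU transfection. Exposure 24 h. RNA → oligo(dT) RT → PCR → 6-FAM label → HpaI → CE. Activity fitted both directions relative to DMSO.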

Assay [12] is described as follows: ATG_M_61_CIS: Attagene CIS-FACTORIAL HepG2 Assay for M61 Transcription Factor (Internal Marker) (AID 2282937). As to conditions: HepG2 Attagene CIS-FACTORIAL M61 internal marker reporter; actives raise or lower the signal. Summed up: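 Using transiently transfected HepG2 liver cells, reporter transcript levels were assessed 24 h post-dosing by RT-PCR and capillary electrophoresis. Changes in either direction were fitted relative to DMSO controls.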

Assay [13] is described as follows: ATG_EGR_CIS: Attagene CIS-FACTORIAL HepG2 Assay for human Early Growth Response 1 (EGR1) (AID 2282938). As to conditions: HepG2 Attagene CIS-FACTORIAL EGR reporter mRNA; actives raise or lower the signal. Summed up: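 Fluorescent capillary-electrophoresis signal of reporter cDNA fragments serves as read-out. HepG2 cells bear transiently transfected cis-promoter reporter units and are exposed 24 h; gain- or loss-of-signal is fitted against DMSO.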

Assay [14] can be described thus: ATG_M_19_CIS: Attagene CIS-FACTORIAL HepG2 Assay for M19 Transcription Factor (Internal Marker) (AID 2282939). As to conditions: HepG2 Attagene CIS-FACTORIAL M19 internal marker reporter; actives raise or lower the signal. Summed up:
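Chemical-treated HepG2 (24 h) with MRTU constructs; reporter transcripts detected by fluorescent RT-PCR fragment analysis on capillary electrophoresis. Internal background marker, DMSO as baseline.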

Assay [15] is described as follows: ATG_ERE_CIS: Attagene CIS-FACTORIAL HepG2 Assay for Estrogen Response Element (ERE) (AID 2282940). As to conditions: HepG2 ERE cis-reporter, Attagene RNA transcript; actives raise or lower the signal. An outline of the steps:
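Human liver cells (HepG2) bearing transiently transfected, promoter-regulated reporter units were exposed 24 h. Reporter mRNA induction was detected by capillary electrophoresis of labelled RT-PCR products and fitted bidirectionally to DMSO.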

Assay [16] in a line: ATG_Ets_CIS: Attagene CIS-FACTORIAL HepG2 Assay for human Erythroblast Transformation Specific (ETS) (AID 2282941). The following applies: HepG2 ETS cis-reporter transcription, actives raise or lower the signal. Summed up: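 HepG2 cells transiently transfected with cis-promoter reporter transcription units were dosed for 24 h; reporter mRNA was measured by RT-PCR, 6-FAM primer extension, HpaI digestion and capillary electrophoresis, with bidirectional fitting against DMSO baseline.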

The target of assay [17] is Hepatocyte nuclear factor 3-beta (Homo sapiens) (UniProt Q9Y261). As to the kind of experiment: ATG_FoxA2_CIS: Attagene CIS-FACTORIAL HepG2 Assay for human Forkhead box A2 (FOXA2) (AID 2282942). As to conditions: HepG2 cis-reporter transcription factor activity, 24 h; actives raise or lower the signal. Summed up:
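Fluorescence signal of reporter cDNA fragments, separated by capillary electrophoresis, reflects endogenous transcription factor activity in transfected HepG2 after 24 h. Both increases and decreases fitted against DMSO.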

The nature of assay [18]: ATG_FoxO_CIS: Attagene CIS-FACTORIAL HepG2 Assay for human Forkhead box O (FoxO) (AID 2282943). As to conditions: HepG2 Attagene cis-reporter, FoxO element, mRNA; actives raise or lower the signal. An outline of the steps:
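Human hepatoma HepG2 cells carry transiently introduced reporter transcription units controlled by cis promoter elements. Chemical treatment lasted 24 h, and mRNA signal was compared with DMSO.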

The nature of assay [19]: ATG_GATA_CIS: Attagene CIS-FACTORIAL HepG2 Assay for human GATA Binding Protein (AID 2282944). The following applies: HepG2 GATA cis-element reporter, Attagene multiplex mRNA; actives raise or lower the signal. Summed up:
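Transfected cis-reporter HepG2 cells were treated with chemicals for 24 hours. Total RNA was then converted to cDNA, amplified with reporter-specific primers and analysed by fluorescent capillary electrophoresis, using DMSO-treated wells as baseline.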

Assay [20] is described as follows: ATG_GLI_CIS: Attagene CIS-FACTORIAL HepG2 Assay for human Zinc Finger Protein GLI1 (AID 2282945). As to conditions: HepG2, Attagene cis-factorial reporter mRNA, GLI element; actives raise or lower the signal. An outline of the steps: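 Bidirectional curve fits relative to DMSO, using reporter mRNA levels from RT-PCR plus capillary electrophoresis. Cells were HepG2 transiently carrying cis-regulated reporter constructs, harvested 24 h after dosing.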

Chain of Hepatocyte nuclear factor 3-beta (Homo sapiens) (Q9Y261 whole entry, looked up, the tested form may be a part): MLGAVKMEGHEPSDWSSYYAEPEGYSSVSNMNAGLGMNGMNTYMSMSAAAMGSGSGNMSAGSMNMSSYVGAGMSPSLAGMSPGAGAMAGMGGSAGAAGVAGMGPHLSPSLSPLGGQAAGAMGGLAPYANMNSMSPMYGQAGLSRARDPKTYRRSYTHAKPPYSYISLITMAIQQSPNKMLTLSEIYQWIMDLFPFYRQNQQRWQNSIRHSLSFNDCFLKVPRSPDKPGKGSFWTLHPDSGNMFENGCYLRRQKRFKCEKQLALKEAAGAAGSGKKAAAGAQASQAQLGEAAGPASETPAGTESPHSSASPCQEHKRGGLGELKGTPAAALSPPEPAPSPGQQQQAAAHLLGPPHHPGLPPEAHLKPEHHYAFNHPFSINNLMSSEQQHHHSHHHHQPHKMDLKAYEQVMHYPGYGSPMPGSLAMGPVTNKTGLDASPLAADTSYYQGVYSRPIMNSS
Chain of Retinoic acid receptor alpha (Homo sapiens) (P10276 whole entry, looked up): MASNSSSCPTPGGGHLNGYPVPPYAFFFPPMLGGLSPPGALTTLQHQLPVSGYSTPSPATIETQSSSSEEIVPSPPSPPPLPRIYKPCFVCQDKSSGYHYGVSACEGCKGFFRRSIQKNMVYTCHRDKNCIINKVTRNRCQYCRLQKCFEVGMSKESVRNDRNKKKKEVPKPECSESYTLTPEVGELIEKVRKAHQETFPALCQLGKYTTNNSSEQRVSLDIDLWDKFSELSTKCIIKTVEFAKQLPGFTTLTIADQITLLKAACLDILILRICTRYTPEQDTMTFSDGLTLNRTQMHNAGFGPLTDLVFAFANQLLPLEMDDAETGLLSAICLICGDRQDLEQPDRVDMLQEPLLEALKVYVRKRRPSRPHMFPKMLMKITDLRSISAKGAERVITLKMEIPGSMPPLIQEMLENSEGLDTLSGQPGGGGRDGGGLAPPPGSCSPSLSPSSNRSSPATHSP
Chain of CCAAT/enhancer-binding protein beta (Homo sapiens) (P17676 whole entry, looked up): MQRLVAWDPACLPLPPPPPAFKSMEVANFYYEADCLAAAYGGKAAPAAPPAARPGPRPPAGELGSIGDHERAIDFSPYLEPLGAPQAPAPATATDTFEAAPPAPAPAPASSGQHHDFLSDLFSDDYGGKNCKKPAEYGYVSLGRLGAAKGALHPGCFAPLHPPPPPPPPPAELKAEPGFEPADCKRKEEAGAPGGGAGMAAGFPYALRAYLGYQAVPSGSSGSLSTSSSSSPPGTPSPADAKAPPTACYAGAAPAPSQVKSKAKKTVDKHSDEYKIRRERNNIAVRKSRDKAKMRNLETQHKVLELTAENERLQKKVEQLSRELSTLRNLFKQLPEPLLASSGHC

As to `COc1cc(C(=O)NC2CCN(C)CC2)ccc1Nc1ncc2c(n1)N(C1CCCC1)CC(F)(F)C(=O)N2C`, the AC50 is 0.933 µM (active) in assay [1]; 0.472 µM (active) in assay [2]; 5.99 µM (active) in [4]; 5.06 µM (active) in [6]; 890 nM (active) in [7]; 0.51 µM (active) in assay [9]. The values for the AC50 in [13], in assay [16] and in assay [18] were 2.26 µM (active), 1.55 µM (active) and 3.63 µM (active), respectively. The call in assay [3], in assay [5], in [8], in [10], in [11] and in assay [12] was inactive. Further, the call in [14], in [15], in assay [17], in assay [19] and in [20] was inactive.

Consider `CC(C)(C)c1csc(-c2cc3cc(OCc4ccccc4CC(=O)O)ccc3o2)n1`, for which the AC50 was 54.3 µM (active) in assay [1]; 33.4 µM (active) in assay [3]; 4.56 µM (active) in [4]; 33.4 µM (active) in assay [6]; 57.6 µM (active) in assay [8]; 14.4 µM (active) in assay [13]. Moreover, the result in assay [2], in assay [5], in [7], in assay [9], in assay [10] and in assay [11] was inactive. The result in [12], in assay [14], in assay [15], in assay [16], in assay [17] and in assay [18] was inactive. Besides, the compound was classed as inactive in assay [19] and in assay [20].

For `CN(C)C(=O)C1(N2CCCCC2)CCN(CC[C@@]2(c3ccc(Cl)c(Cl)c3)CN(C(=O)c3ccccc3)CCO2)CC1`, the compound was called inactive in assay [1], in assay [2], in assay [3], in assay [4], in assay [5] and in assay [7]. In addition, the call in assay [8], in [9], in assay [10], in [11], in [12] and in assay [13] was inactive. Also, the compound was called inactive in assay [14], in assay [15], in assay [16], in assay [17], in [18] and in assay [19]. Further, the outcome in [20] was inactive. Moreover, the AC50 in assay [6] was 0.463 µM (active).

With `CN(C[C@@H](CC[N+]12CCC(C3CCCCC3)(CC1)CC2)c1ccc(Cl)c(Cl)c1)C(=O)c1cc(C(F)(F)F)cc(C(F)(F)F)c1`, the result in assay [1], in assay [2], in assay [3], in assay [4], in assay [5] and in [6] was inactive. The outcome in [7], in assay [8], in assay [9], in assay [10], in assay [11] and in assay [12] was inactive. Further, the call in assay [13], in [14], in assay [15], in assay [16], in [17] and in assay [19] was inactive. Further, the call in assay [20] was inactive.

As for `CCOC(=O)O[C@H](C)OC(=O)c1ccc2c(c1)cc(C(=O)NC1CCN(C(C)C)CC1)n2Cc1cc(-c2ccc(Cl)s2)on1`, the compound was classed as inactive in assay [1], in [2], in [3], in [4], in [5] and in assay [6]. The result in [7], in assay [8], in assay [10], in assay [11], in assay [12] and in assay [13] was inactive. Moreover, the compound was called inactive in [14], in assay [16], in assay [17], in [18], in [19] and in [20]. In addition, the AC50 is 42.2 µM (active) in assay [9] and 33 µM (active) in assay [15].

With `NCc1cccc(C2CCN(C(=O)c3ccc(C#Cc4ccccc4F)o3)CC2)c1`, the AC50 in assay [1] is 11 µM (active); in assay [2], 11 µM (active); in assay [3], 11 µM (active); in assay [6], 11 µM (active); in [13] it was 11 µM (active); in assay [15], 2.81 µM (active). The compound was called inactive in [4], in assay [5], in [7], in assay [8], in assay [9] and in assay [10]. The result in assay [11], in assay [12], in assay [14], in assay [16], in assay [17] and in assay [19] was inactive. Further, the compound was called inactive in assay [20].
